# Laboratory results: PubChem BioAssay (Tox21)
# Inconclusive results are not listed. Calls of active or inactive are those of the source. The call rests on the fitted dose curve; in most records, active means well fitted inhibition curve with a large enough effect in the repeat runs; inconclusive means weak or mixed curves; inactive means no such curve, though single readings can be large or run the other way.
# Target: Androgen receptor (Homo sapiens) (UniProt P10275)
# Experiment: qHTS assay to identify small molecule antagonists of the androgen receptor (AR) signaling pathway using the MDA cell line in the presence of 0.5 nM R1881 (AID 1259243); further: nearly all actives have a fitted effect of over 50% in size
# Settings: MDA-kb2 MMTV-luciferase, R1881 0.5 nM, 16 h; series mostly up to 92.4 µM; activity, negative = inhibition: at the top concentration
# Text: U.S. Tox21 Program National Center for Advancing Translational Sciences [NCATS] NIH Chemical Genomics Center [NCGC] U.S. Environmental Protection Agency [EPA] National Institutes of Environmental Health Sciences [NIEHS] National Toxicology Program [NTP] U.S. Food and Drug Administration [FDA] Tox21 Assay Overview: Androgen receptor (AR) is an important member of the nuclear receptor family. Its signaling plays a critical role in AR-dependent prostate cancer and other androgen related diseases. Considerable attention has been given in the past decades to develop methods to study and screen for the environmental chemicals that have the potential to interfere with metabolic homeostasis, reproduction, developmental and behavioral functions. Therefore AR binding assay for screening androgen antagonists can be used to identify potential endocrine disruptors. MDA-kb2 cells (from ATCC, deposited by Wilson et al.) were used to screen for AR inhibitors against Tox21 compound libraries. These cells are human breast carcinoma cells that were stably transfected with a luciferase reporter gene under control of the MMTV promoter that contains response elements for both androgen receptor (AR) and glucocorticoid receptor (GR). The current screening for identification of AR inhibitors against Tox21 libraries used lower concentration (0.5 nM) of R1881 as a stimulator.
# Tox21 Assay Protocol Summary: MDA-kb2 cells (cells cultured without CO2) were dispensed at 3,000 cells/well in 4 uL of culture medium into white wall/solid-bottom 1536-well plates (Corning Life Sciences, Corning, NY) using a Multidrop Combi (ThermoFisher Scientific, Waltham, MA) dispenser. After the assay plates were incubated at a 37C and 0% CO2 for 5 hr, 23 nL of compounds dissolved in DMSO, positive controls or DMSO only was transferred to the assay plate by a Pintool station (Kalypsys, San Diego, CA). The transfer of compounds was followed by the addition of 1 uL of 0.5 nM (final concentration) agonist (R1881)/culture medium using a Flying Reagent Dispenser (FRD, Aurora Discovery, San Diego, CA). The plates were incubated at 37C and 0% CO2 for 16 hr. For luciferase reporter gene assay, 4 uL of ONE-Glo reagent (Promega Corporation, Madison, WI) was added to each well using the FRD and after 30 min incubation at room temperature luminescence intensity was measured using ViewLux plate reader (PerkinElmer, Shelton, CT).
# On the % scale 0 is the no-effect control and ±100 the full control effect; potency means the concentration at half of the fitted maximal effect.
# Sequence of Androgen receptor (Homo sapiens) (P10275 whole entry, looked up): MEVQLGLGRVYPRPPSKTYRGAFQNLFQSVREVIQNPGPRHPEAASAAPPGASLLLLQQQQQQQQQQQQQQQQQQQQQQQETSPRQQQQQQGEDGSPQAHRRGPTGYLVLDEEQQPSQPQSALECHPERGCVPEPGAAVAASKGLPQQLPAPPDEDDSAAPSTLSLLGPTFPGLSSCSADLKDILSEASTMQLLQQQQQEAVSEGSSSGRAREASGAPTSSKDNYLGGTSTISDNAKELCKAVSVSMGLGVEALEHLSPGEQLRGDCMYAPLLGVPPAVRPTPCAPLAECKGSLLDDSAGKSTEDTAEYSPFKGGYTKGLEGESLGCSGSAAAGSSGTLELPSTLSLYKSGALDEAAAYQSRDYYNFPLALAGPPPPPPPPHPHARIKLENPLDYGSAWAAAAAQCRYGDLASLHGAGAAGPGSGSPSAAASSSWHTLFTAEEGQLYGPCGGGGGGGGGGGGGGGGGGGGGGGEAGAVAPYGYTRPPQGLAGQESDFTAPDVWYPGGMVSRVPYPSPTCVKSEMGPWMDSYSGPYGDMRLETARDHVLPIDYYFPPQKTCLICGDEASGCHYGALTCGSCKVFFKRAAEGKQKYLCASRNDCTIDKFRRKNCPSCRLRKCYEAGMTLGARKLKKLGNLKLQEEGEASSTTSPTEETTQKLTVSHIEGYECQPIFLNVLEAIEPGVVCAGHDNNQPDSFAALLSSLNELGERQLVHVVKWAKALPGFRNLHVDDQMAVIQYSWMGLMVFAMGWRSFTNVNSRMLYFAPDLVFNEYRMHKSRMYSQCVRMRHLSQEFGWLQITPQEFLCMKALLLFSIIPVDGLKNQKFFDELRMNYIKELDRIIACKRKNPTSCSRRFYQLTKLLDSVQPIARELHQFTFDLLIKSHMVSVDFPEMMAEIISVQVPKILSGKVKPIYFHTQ
Structure (SMILES),"activity, negative = inhibition",Potency
COc1cc(OC)nc(Oc2cccc(Oc3nc(OC)cc(OC)n3)c2C(=O)O)n1,11% (inactive),
CC1COC2(c3ccccc3Cl)c3cc(Cl)ccc3NC(=O)CN12 (stereo not given),-17.8% [at 42.5 µM] (inactive),
COP(N)(=S)Oc1ccccc1C(=O)OC(C)C (stereo not given),-18.3% (inactive),
CCOP(=O)(OCC)OP(=O)(OCC)OCC,4.77% (inactive),
COc1ccc2c(c1OC)CN1CCc3cc4c(cc3C1C2)OCO4 (stereo not given),,26.6 µM (active)
CCOP(=S)(OCC)Oc1ncn(-c2ccccc2)n1,8.23% (inactive),
Nc1ccccc1Cl,3% (inactive),
c1ccc(N2CCNCC2)cc1,-3.02% [at 42.5 µM] (inactive),
CCCCOC(=O)c1ccccc1C(=O)O,-7.51% (inactive),
Fc1cc(Br)ccc1CBr,-0.264% [at 42.5 µM] (inactive),
Cc1nc(N)nc(N)n1,64.7% (inactive),
C[C@]12CC[C@H]3[C@@H](CCC4=CC(=O)CC[C@@]43C)[C@@H]1CC[C@@H]2C(=O)O,-9.52% [at 42.5 µM] (inactive),
CCC(=O)C(CCN(C)C)(c1ccccc1)c1ccccc1,-2.89% [at 42.5 µM] (inactive),
CC(C(O)c1ccccc1)N(C)C/C=C/c1ccccc1 (stereo not given),4.17% [at 42.5 µM] (inactive),
CNC(=O)Oc1ccccc1C1OCCO1,9.01% (inactive),
CNC(=O)Oc1c(C(C)(C)C)cc(C)cc1C(C)(C)C,1.04% (inactive),
O=NN1CCCCC1,4.1% (inactive),
CC1=C(C(=O)O)N2C(=O)[C@@H](N)[C@H]2SC1,15.5% [at 19 µM] (inactive),
O=C(N[C@H]1CN2CCC1CC2)c1cc2ccoc2cn1,7.54% (inactive),
Cc1cnc[nH]1,-2.43% (inactive),

Structure (SMILES),"activity, negative = inhibition",Potency
O=C(O)c1ccc2[nH]cc(CCCCN3CC=C(c4ccccc4)CC3)c2c1,-1.08% [at 42.5 µM] (inactive),
CC(C)(C)NCC(O)c1cc(Cl)c(N)c(Cl)c1 (stereo not given),2.26% [at 42.5 µM] (inactive),
CCCCCCI,0.832% (inactive),
CCC(C)(C)c1cc(-n2nc3ccccc3n2)c(O)c(C(C)(C)CC)c1,,39.2 µM (active)
Clc1ccccc1N1CCNCC1,-10.4% [at 42.5 µM] (inactive),
CNC(=O)N(C)c1nc2ccccc2s1,-18.9% (inactive),
COC(=O)C(c1ccccc1)C1CCCCN1 (stereo not given),1.89% (inactive),
CCOC(=O)C(c1c(O)c2ccccc2oc1=O)c1c(O)c2ccccc2oc1=O,5.85% [at 42.5 µM] (inactive),
C#C[C@]1(O)C=C[C@H]2[C@@H]3CCC4=CC(=O)CC[C@@H]4[C@H]3CC[C@@]21CC,153% [at 42.5 µM] (inactive),
O=C(Nc1ccccc1)c1ccccc1I,-10.1% (inactive),
CCC(=O)c1ccccc1,17% (inactive),
N#CC(Cl)(Cl)Cl,-4.24% (inactive),
c1cc2c(c(N3CCNCC3)c1)OCCO2,-2.21% [at 42.5 µM] (inactive),
COc1ncc(F)c2nc(S(=O)(=O)Nc3c(F)cccc3F)nn12,6.51% [at 42.5 µM] (inactive),
O=C1OC(CCN2CCCCC2)OC1(c1ccccc1)c1ccccc1 (stereo not given),-6.73% [at 42.5 µM] (inactive),
CC(COc1ccc(Oc2ccccc2)cc1)Oc1ccccn1 (stereo not given),-4.19% (inactive),
CCCCOP(=O)(O)OCCCC,6.35% (inactive),
CC(C(=O)c1ccccc1)N(C)C (stereo not given),-3.88% [at 42.5 µM] (inactive),
O=CNC(N1CCN(C(NC=O)C(Cl)(Cl)Cl)CC1)C(Cl)(Cl)Cl (stereo not given),,30.6 µM (active)
CC(C)CC#N,-1.05% (inactive),
